# From paper PMC5836133, “The intracellular immune receptor Rx1 regulates the DNA-binding activity of a Golden2-like transcription factor”
# In all, about 16,000 sequences were measured (“e-score”: median about -0.044, highest 2% from about 0.38 on). Only a selection was taken, and the highest values are over-represented in it overall.
# Molecular target: T1, GST-NbGlk1(82-244) (Nicotiana benthamiana)
# T1 chain: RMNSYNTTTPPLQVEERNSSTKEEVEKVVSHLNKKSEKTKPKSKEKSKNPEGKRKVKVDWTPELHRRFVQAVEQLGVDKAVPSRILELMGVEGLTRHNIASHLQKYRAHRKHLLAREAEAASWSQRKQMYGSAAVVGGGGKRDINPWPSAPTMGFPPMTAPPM
# Experiment: protein-binding microarray; NbGlk1 is a Golden2-like transcription factor of Nicotiana benthamiana; high values mean tight binding
# Settings: protein: recombinant; tags: GST (pTH6838); dsDNA, one strand shown
row,Sequence,binding signal [E-score]
1,ATCCGGTA,0.286 ± 0.0898
2,ACGATTGC,0.345 ± 0.0699
3,ATATAGAT,0.352 ± 0.0482
4,AATCCGTG,0.322 ± 0.0593
5,ATTTTTAG,0.235 ± 0.0033
6,AATAGGAT,0.218 ± 0.15
7,ATTATCCC,0.261 ± 0.0646
8,ACGGATTA,0.312 ± 0.00583
9,AACAGATA,0.271 ± 0.00439
10,ATCCCTTA,0.215 ± 0.0752
11,AAAATCTT,0.447 ± 0.0196
12,AAGATATC,0.4749 ± 0.00348
13,AGCAAATC,0.4187 ± 0.000896
14,ATCTCATC,0.312 ± 0.051
15,AAATATCG,0.375 ± 0.0121
16,AAACAGAT,0.229 ± 0.0973
17,ATTGTGTC,0.225 ± 0.0437
18,AATCTTTC,0.387 ± 0.0286
19,AATATCTG,0.423 ± 0.0344
20,ACAATCTA,0.3803 ± 0.00317
21,CAATCTCA,0.329 ± 0.0291
22,AGATTTAC,0.349 ± 0.00929

row,Sequence,binding signal [E-score]
1,AATCTCAA,0.421 ± 0.0141
2,ACGCTGAT,0.235 ± 0.108
3,ATCTCTTC,0.286 ± 0.00741
4,AAATCGTG,0.365 ± 0.0286
5,CAATCCAA,0.298 ± 0.0654
6,CAATCCAG,0.291 ± 0.00762
7,AACGATAT,0.29 ± 0.015
8,CAAAATAA,0.205 ± 0.0749
9,AGGATTAC,0.449 ± 0.00837
10,AGGCGGAT,0.206 ± 0.0564
11,AAGATAAT,0.221 ± 0.0513
12,AATTTTGG,0.25 ± 0.0182
13,ATTTCATC,0.269 ± 0.0106
14,ATCTGAAT,0.319 ± 0.0412
15,ACGATACG,0.207 ± 0.012
16,ATCCCCAA,0.276 ± 0.0488
17,AAGCGGAT,0.227 ± 0.0367
18,CAATCACA,0.205 ± 0.12
19,ATATCCTG,0.373 ± 0.0434
20,ATCTTCAA,0.303 ± 0.0183
21,ATTCTTAA,0.276 ± 0.0327
22,AATCTCCG,0.437 ± 0.00941

row,Sequence,binding signal [E-score]
1,AATCACAA,0.346 ± 0.0519
2,AGGATCCG,0.26 ± 0.0521
3,AAAGCAAT,0.27 ± 0.0827
4,AAGCAATC,0.386 ± 0.0251
5,AAGATTTC,0.477 ± 0.00488
6,AACGGATA,0.215 ± 0.0275
7,AAATCTGC,0.4558 ± 0.00312
8,AATTCTGT,0.223 ± 0.0117
9,AAATATTC,0.306 ± 0.0275
10,ATATCCAT,0.43 ± 0.00596
11,AGATTTTC,0.4879 ± 0.00245
12,ATATCAAT,0.281 ± 0.00703
13,AGATTTCC,0.4969 ± 0.000664
14,AATATCTC,0.391 ± 0.0345
15,ATTCTGGA,0.248 ± 0.0551
16,AGCAAAAT,0.241 ± 0.0294
17,ATCCTAGA,0.263 ± 0.0827
18,AGCTAGAT,0.216 ± 0.00676
19,ATAGATAC,0.26 ± 0.0116
20,ATCTTAAA,0.272 ± 0.0208
21,AAATCAAT,0.31 ± 0.0292
22,CAAAATCA,0.314 ± 0.00439

row,Sequence,binding signal [E-score]
1,ATCTTTGG,0.304 ± 0.0128
2,AGACAGAT,0.222 ± 0.0932
3,ATCGGATC,0.275 ± 0.0422
4,ATCCGGAA,0.332 ± 0.0273
5,CAGAGATC,0.312 ± 0.0606
6,ATCTCTGA,0.269 ± 0.143
7,AATTCTCT,0.225 ± 0.0473
8,ATTATCTA,0.201 ± 0.0162
9,AAGTAGAT,0.216 ± 0.0697
10,ATTCGGTA,0.241 ± 0.0544
11,AGATTACT,0.429
12,AAATAGAT,0.264 ± 0.0472
13,AATCAACA,0.259 ± 0.102
14,ATTCTGCG,0.217 ± 0.0166
15,AAATTTCA,0.229 ± 0.0474
16,AAGAAATC,0.443 ± 0.00563
17,AATGAATC,0.262 ± 0.0542
18,ACGGGGAT,0.214 ± 0.115
19,ATTTCATA,0.353 ± 0.0105
20,ATTCCATG,0.229 ± 0.0434
21,ACAATCCT,0.302 ± 0.0343
22,ACGAATCG,0.283 ± 0.0452
